Potency and activity change, negative = cytotoxicity data for 40 compounds are collected here from PubChem BioAssay (Tox21).

Results filed as inconclusive are left out. Where a call stands in place of a potency, no number is given. Values without a mark were called inactive. The source made the active and inactive calls. Calls come from the whole dose curve.

The nature of the test: p53 small molecule agonists, cell-based qHTS assay with human liver microsomes: qHTS cell viability counter screen (AID 1963579). Note: nearly all actives have a fitted effect of over 45% in size. The following applies: p53RE-bla HCT-116 viability, ATP luminescence, 16 h, HLM; series mostly up to 66 µM. The text has this: National Center for Advancing Translational Sciences [NCATS]
Division of Preclinical Innovation [DPI]
U.S. Environmental Protection Agency [EPA]
National Institutes of Environmental Health Sciences [NIEHS]
National Toxicology Program [NTP]
U.S. Food and Drug Administration [FDA]
p53, a tumor suppressor protein, is activated following cellular insult, including DNA damage and other cellular stresses. The activation of p53 regulates cell fate by inducing DNA repair, cell cycle arrest, apoptosis, or cellular senescence. The activation of p53, therefore, is a good indicator of DNA damage and other cellular stresses. […] The activation of the reporter gene under culture conditions can be detected by fluorescence intensity. This cell line was used to screen the Tox21 10K compound library in the condition of presence of human liver microsomes and to identify agonists that activate the p53 signaling pathway after in vitro metabolic activation (Ooka et al., Archive of Toxicology 96:1975-1987, 2022).
Tox21 Assay Protocol Summary:
The p53RE-bla cells were dispensed at 4,000cells/3ul/well in 1536-well black-clear bottom plates. After the assay plates were incubated at 37 C, 5% CO2 incubator for 5 hours, 23 nL of compounds dissolved in DMSO, positive controls or DMSO only was transferred to the assay plate. Following compound addition, 3 uL of human liver microsomes (XenoTech, Kansas City, KS) at final concentration of 0.5 mg/mL and 1uL of B-Nicotinamide adenine dinucleotide 2'-phosphate (NADPH) at final concentration of 0.5 mg/mL were transferred to the assay plate. The plates were incubated at 37 C for 16 hours. 1 uL of LiveBLAzer detection mixture was added to each well and the plates were incubated at room temperature in the dark for 2 h. Fluorescence intensity at 460 and 530 nm emission and 405 nm excitation were measured by an Envision plate reader. For cell viability readout that measures cytotoxicity, 4 ul/well of CellTiter-Glo reagent was added into the assay plates using a Flying Reagent Dispenser. After 30 min incubation at room temperature, the luminescence intensity in the plates was measured using a ViewLux plate reader.
`Cc1oc(C)c(C(=O)Nc2ccccc2)c1C`: the Potency entry is “inactive”.

In the case of `C=C(C)C(=O)OCCOCCOCCOC(=O)C(=C)C`, the Potency result is “inactive”.

Turning to `CC(=O)OC[C@H]1O[C@@H](OC(C)=O)[C@H](OC(C)=O)[C@@H]1OC(C)=O`, the Potency result was “inactive”.

Consider `CCOC(=O)n1ccn(C)c1=S`, for which the Potency result is “inactive”.

Regarding `CC(C)[C@H]1CC[C@@H](C)CC1=O`, the Potency entry is “inactive”.

On to `CC(C)(C)NC(N)=O`, for which the Potency result is “inactive”.

On to `N#C[C@@H]1C[C@@H]2C[C@@H]2N1C(=O)[C@@H](N)C12CC3CC(CC(O)(C3)C1)C2`, for which the Potency entry was “inactive”.

As to `O=C1OC2(c3ccc(O)cc3Oc3cc(O)ccc32)c2ccccc21`, the Potency entry was “inactive”.

In the case of `CN1C(CCl)Nc2cc(Cl)c(S(N)(=O)=O)cc2S1(=O)=O` (stereo not given), the Potency result was “inactive”.

On to `CN1[C@@H]2CC[C@H]1CC(NC(=O)n1c(=O)[nH]c3ccccc31)C2` (stereo not given in full), for which the Potency result is “inactive”.

As for `CCOC(=O)CN`, the Potency entry is “inactive”.

Take `C=CC(=O)NC(C)C`: the Potency entry is “inactive”.

`CO[C@@H]1[C@@H](O[C@@H]2O[C@H](C)[C@@H](O[C@H]3C[C@@](C)(O)[C@@H](O)[C@H](C)O3)[C@H](N(C)C)[C@H]2O)[C@@H](CC=O)C[C@@H](C)[C@@H](O[C@@H]2CC[C@H](N(C)C)[C@@H](C)O2)/C=C/C=C/C[C@@H](C)OC(=O)C[C@H]1OC(C)=O`: the Potency result was “inactive”.

In the case of `NC[C@H]1O[C@H](O[C@H]2[C@H](O)[C@@H](O[C@H]3O[C@H](CO)[C@@H](O)[C@H](N)[C@H]3O)[C@H](N)C[C@@H]2N)[C@H](N)[C@@H](O)[C@@H]1O`, the activity change, negative = cytotoxicity is -3.3% [at 13.5 µM].

As for `C=CC(=O)NCOCCCC`, the Potency result was “inactive”.

Regarding `COc1ccccc1NC(=O)CC(C)=O`, the Potency result is “inactive”.

With `CCOC(=O)c1ccc(N)cc1`, the Potency entry was “inactive”.

For `CC(=O)OCCCc1ccccc1`, the Potency entry was “inactive”.

On to `O=S(=O)(O)c1ccccc1`, for which the Potency entry was “inactive”.

In the case of `COc1c2ccoc2cc2oc(=O)ccc12`, the Potency entry was “inactive”.

For `CN(C)Cc1ccccc1O`, the Potency result was “inactive”.

Regarding `Cc1ccc(O)c([N+](=O)[O-])c1`, the Potency result was “inactive”.

Consider `CS(C)(=O)=O`, for which the Potency result is “inactive”.

As for `CCC(C)C(=O)OCCc1ccccc1` (stereo not given), the Potency entry was “inactive”.

Turning to `CC1=C(O)C(=O)OC1C` (stereo not given), the Potency entry was “inactive”.

As to `CCCC(=O)OCc1ccccc1`, the Potency result is “inactive”.

`Cc1ccc(C(C)(C)C)cc1`: the Potency result was “inactive”.

Consider `OCCCCl`, for which the Potency result was “inactive”.

With `O=S(=O)(O)CCCN1CCOCC1`, the Potency result is “inactive”.

For `O=C(O)c1cccc(Cl)c1Cl`, the Potency entry is “inactive”.

In the case of `CN1CCCC1=O`, the Potency result is “inactive”.

Regarding `C=CC(C)(O)CC/C=C(\C)CCC=C(C)C` (stereo not given), the Potency entry was “inactive”.

Regarding `NC(=O)c1ccc(N)cc1`, the Potency result was “inactive”.

Take `CC(=O)c1cc2ccccc2s1`: the Potency result was “inactive”.

In the case of `O=C(O)Cc1ccc(CCNS(=O)(=O)c2ccc(Cl)cc2)cc1`, the Potency entry is “inactive”.

Take `C=C(C)C(=O)NCCC[N+](C)(C)C`: the Potency result was “inactive”.

As for `CNC(=O)c1c(I)c(NC(C)=O)c(I)c(C(=O)O)c1I`, the Potency result is “inactive”.

Consider `C=C1C[C@]23C[C@@]1(O)CC[C@H]2[C@@]12C=C[C@H](O)[C@@](C)(C(=O)O1)[C@H]2[C@@H]3C(=O)O`, for which the Potency result is “inactive”.

Take `CCN(CC)c1ccc(C=O)c(O)c1`: the Potency result is “inactive”.

As for `CC(C)(C)c1ccc(O)c(O)c1`, the Potency result was “inactive”.
